Experimental data from PubChem BioAssay (NCI).
About 83,000 compounds went through this panel and 20% of them were active in at least one assay; those are over-represented in the sample as a whole.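 Method: cells in 96-well plates; compound added at one concentration; 48 h incubation; percent growth measured; values under 10 scored active.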 A number with no mark means an inactive call. Active and inactive are the calls of the source.

Columns and labels:
Assay in all cases: NCI-60 one-dose screen, 48 h (100 = growth as untreated, 0 = no growth, -100 = all killed)
Settings in all cases: 10 µM unless noted
[1] = system: BT-549 breast
[2] = system: MDA-MB-435 melanoma
[3] = system: SW-620 colon
[4] = system: MCF7 breast
[5] = system: HCT-116 colon
[6] = system: KM12 colon
[7] = system: HCC-2998 colon

| SMILES | growth [1] | growth [2] | growth [3] | growth [4] | growth [5] | growth [6] | growth [7] [%] |
| --- | --- | --- | --- | --- | --- | --- | --- |
| Cc1cc2c(C#N)n3c(c2cc1C)C(=O)C(c1ccccc1)Oc1ccccc1-3 (stereo not given) | 17% | 0.71% (active) | 47.3% | 68.2% | 12.8% | 15.2% | – |
| COc1cc2c(-c3nc4cc(Cl)c(F)cc4s3)cc(=O)oc2c(C)c1OC | -81.8% (active) | -57.8% (active) | -58.3% (active) | -57.8% (active) | -2.68% (active) | -89.7% (active) | – |
| CC[C@H](C)C(=O)O[C@H]1C[C@@H](C)C=C2C=C[C@H](C)[C@H](CC[C@@H]3C[C@@H](O)CC(=O)O3)[C@H]21 | 82.4% | 87.8% | 99.2% | – | 51.7% | 109% | 97.5 |
| CCCc1cc(=O)n2c(C(=O)Nc3ccccc3OC)c(C(=O)Nc3ccc(F)cc3)sc2n1 | -14.2% [30 µM] (active) | 65.8% [30 µM] | 64.1% [30 µM] | 52.7% [30 µM] | 27.2% [30 µM] | 76.6% [30 µM] | – |
| NS(=O)(=O)c1ccc(NC2=C(Cl)C(=O)c3ccccc3C2=O)cc1 | 84.4% | 124% | 95% | 72.8% | 65% | 123% | – |
| Cc1cc(N2CCOCC2)nc(N2CCOCC2)n1 | 73.6% | 96.4% | 102% | 90.7% | 92.2% | 107% | – |
| COc1ccc(/C=C(\C#N)c2ccccc2)cc1 | 85.4% | 12% | 71.4% | 103% | 85.4% | 49.2% | – |
| CCS(=O)(=O)OCCCl | 89.6% | 106% | 108% | 102% | 107% | 115% | – |
| O=C(Nc1nc(-c2ccc(Cl)cc2)cs1)c1cc(O)c(O)c(O)c1 | 24.6% | 41% | 25.3% | 28.3% | 17.7% | 51.3% | – |
| COc1cc(/C=C/C(=O)c2ccc(F)cc2)ccc1OCCCCCOc1cc2c(cc1OC)C(=O)N1CCCC1C=N2 (stereo not given) | -58% (active) | -87.5% (active) | -46.6% (active) | 16% | -23.9% (active) | -63.4% (active) | – |
| NC(=O)NN=C(C1CC1)C1CC1 | 106% | 105% | 98.6% | 92.9% | 102% | 104% | – |
| N#Cc1cccc(/C=C(/C(=O)c2ccccc2)c2ccccc2)c1 | 26.7% | 8.38% (active) | 7.39% (active) | 9.11% (active) | 25.6% | 22.3% | – |
| C/C(=N\N1CC(=O)NC1=O)c1ccc([N+](=O)[O-])o1 | 100% | 88.5% | 97.2% | 85.6% | 106% | 96.3% | – |
| CCC1(c2ccccc2)Oc2ccccc2-n2c(C#N)c3ccccc3c2C1=O (stereo not given) | 104% | 106% | 107% | 85.1% | 86.7% | 102% | – |
| COc1cc(/C=C/C(=O)c2c(-c3ccc(F)cc3)nc3sc(C)nn23)cc(OC)c1OC | 12% | 11.9% | 19.2% | 14.3% | 14.7% | 21.8% | – |
